# Test results from PubChem BioAssay (Tox21).
# Inconclusive results are not listed. Calls of active or inactive are those of the source. Calls follow the shape of the full dose curve.
# Assay: p53 small molecule agonists, cell-based qHTS assay with human liver microsomes: qHTS cell viability counter screen (AID 1963579); also: nearly all actives have a fitted effect of over 45% in size
# Conditions: p53RE-bla HCT-116 viability, ATP luminescence, 16 h, HLM; series mostly up to 66 µM; activity change, negative = cytotoxicity: at the top concentration
# Text: National Center for Advancing Translational Sciences [NCATS]
# Division of Preclinical Innovation [DPI]
# U.S. Environmental Protection Agency [EPA]
# National Institutes of Environmental Health Sciences [NIEHS]
# National Toxicology Program [NTP]
# U.S. Food and Drug Administration [FDA]
# p53, a tumor suppressor protein, is activated following cellular insult, including DNA damage and other cellular stresses. The activation of p53 regulates cell fate by inducing DNA repair, cell cycle arrest, apoptosis, or cellular senescence. The activation of p53, therefore, is a good indicator of DNA damage and other cellular stresses. […] The activation of the reporter gene under culture conditions can be detected by fluorescence intensity. This cell line was used to screen the Tox21 10K compound library in the condition of presence of human liver microsomes and to identify agonists that activate the p53 signaling pathway after in vitro metabolic activation (Ooka et al., Archive of Toxicology 96:1975-1987, 2022).
# Tox21 Assay Protocol Summary:
# The p53RE-bla cells were dispensed at 4,000cells/3ul/well in 1536-well black-clear bottom plates. After the assay plates were incubated at 37 C, 5% CO2 incubator for 5 hours, 23 nL of compounds dissolved in DMSO, positive controls or DMSO only was transferred to the assay plate. Following compound addition, 3 uL of human liver microsomes (XenoTech, Kansas City, KS) at final concentration of 0.5 mg/mL and 1uL of B-Nicotinamide adenine dinucleotide 2'-phosphate (NADPH) at final concentration of 0.5 mg/mL were transferred to the assay plate. The plates were incubated at 37 C for 16 hours. 1 uL of LiveBLAzer detection mixture was added to each well and the plates were incubated at room temperature in the dark for 2 h. Fluorescence intensity at 460 and 530 nm emission and 405 nm excitation were measured by an Envision plate reader. For cell viability readout that measures cytotoxicity, 4 ul/well of CellTiter-Glo reagent was added into the assay plates using a Flying Reagent Dispenser. After 30 min incubation at room temperature, the luminescence intensity in the plates was measured using a ViewLux plate reader.
# % is scaled to controls: 0 for no effect and ±100 for the full control effect; potency is read from the fitted curve at half-maximal effect.
SMILES,"activity change, negative = cytotoxicity",Potency
O=C(O)COCC(=O)O,-2.06% (inactive),
CC(=O)OCC(=O)[C@@]1(O)CC[C@H]2[C@@H]3CCC4=CC(=O)C=C[C@]4(C)[C@@]3(F)[C@@H](O)C[C@@]21C,3.71% [at 30.3 µM] (inactive),
Cc1cccc(CN2CCN(C(c3ccccc3)c3ccc(Cl)cc3)CC2)c1 (stereo not given),29.3% [at 30.3 µM] (inactive),
O=C1CCCCCCCCCCOCCCCO1,-8.19% (inactive),
NC(=O)c1ccncc1,1.33% (inactive),
C#CC(O)CCCCC (stereo not given),6.71% (inactive),
CO[Si](CCCNc1ccccc1)(OC)OC,5.35% (inactive),
CC(CN(C)C)C(C)(O)Cc1ccc(Cl)cc1 (stereo not given),-1.16% [at 30.3 µM] (inactive),
CCc1cc(Cl)c(OC)c(C(=O)NC[C@@H]2CCCN2CC)c1O,-3.28% [at 30.3 µM] (inactive),
C=C(C)C(=O)OCCOCC,0.775% (inactive),
CCCCNS(=O)(=O)c1ccc(C)cc1,-0.476% (inactive),
CC(=O)Oc1cc2c(s1)CCN(C(C(=O)C1CC1)c1ccccc1F)C2 (stereo not given),-1.24% [at 30.3 µM] (inactive),
O=C(NCCCN1CCOCC1)c1ccc(Cl)cc1,-5.91% [at 30.3 µM] (inactive),
CC(NC(CCc1ccccc1)C(=O)O)C(=O)N1C(=O)N(C)CC1C(=O)O (stereo not given),-9.39% [at 30.3 µM] (inactive),
Cc1cccc(C)n1,1.71% (inactive),
CCCCC(CC)COC(=O)CCCCCCCCC(=O)OCC(CC)CCCC (stereo not given),1.06% (inactive),
CCOc1nc2cccc(C(=O)O)c2n1Cc1ccc(-c2ccccc2-c2nn[nH]n2)cc1,0.0432% [at 30.3 µM] (inactive),
CCCC(c1cc(C(C)(C)C)c(O)cc1C)c1cc(C(C)(C)C)c(O)cc1C,,9.24 µM (active)
CCCCCc1ccc(N)cc1,2.81% (inactive),
CC(C)C[C@H](NC(=O)OCC1c2ccccc2-c2ccccc21)C(=O)O,-4.1% (inactive),

SMILES,"activity change, negative = cytotoxicity",Potency
CCOC(=O)CCc1ccccc1,15.2% (inactive),
Cn1c(=O)c2c(ncn2CC(=O)O)n(C)c1=O,-6.67% [at 30.3 µM] (inactive),
CC(C)CCCC(=O)O,3.89% (inactive),
CC[N+](CC)(CCNC(=O)C(=O)NCC[N+](CC)(CC)Cc1ccccc1Cl)Cc1ccccc1Cl,-12.1% [at 30.3 µM] (inactive),
CNCCc1ccccn1,20.3% [at 30.3 µM] (inactive),
COc1ccccc1Oc1c(NS(=O)(=O)c2ccc(C(C)(C)C)cc2)nc(-c2ncccn2)nc1OCCO,11.6% [at 30.3 µM] (inactive),
CC(=O)O[C@H]1CC[C@@]2(C)C(=CC[C@@H]3[C@@H]2CC[C@]2(C)C(C(C)=O)=CC[C@@H]32)C1,-1.64% [at 30.3 µM] (inactive),
O=C1CC2(CCCC2)CC(=O)N1,-0.765% [at 30.3 µM] (inactive),
CCCCCCCCC(=O)Cl,-9.97% (inactive),
NC1CCN(c2nc3c(cc2F)c(=O)c(C(=O)O)cn3-c2ccc(F)cc2F)C1 (stereo not given),17.4% [at 30.3 µM] (inactive),
CCCCCCCCOc1ccccc1C(=O)Nc1ccc(C(=O)OCC[N+](C)(CC)CC)cc1,-3.79% [at 30.3 µM] (inactive),
CC1(C)CC(N)CC(C)(C)N1,-0.444% (inactive),
Oc1ccc(Oc2ccccc2)cc1,-6.66% (inactive),
OC[C@@H](O)C(O)[C@@H](O)CO (stereo not given in full),4.63% (inactive),
Cc1nc2ccccn2c(=O)c1CCN1CCC(C(=O)c2ccc(F)cc2)CC1,0.719% [at 30.3 µM] (inactive),
CC(=O)Nc1cc(S(=O)(=O)O)cc2cc(S(=O)(=O)O)c(N=Nc3ccccc3)c(O)c12,-4.47% (inactive),
COC(=O)/C=C\C(=O)O,6.52% (inactive),
Cc1ccc(=O)n(-c2ccccc2)c1,-3.4% [at 30.3 µM] (inactive),
N#Cc1ccc(C/C(=N/NC(=O)Nc2ccc(OC(F)(F)F)cc2)c2cccc(C(F)(F)F)c2)cc1,3.02% (inactive),
COc1ccc(/C(C)=C/C(=O)O)c(OC)c1,-2.65% [at 30.3 µM] (inactive),
